Laboratory results from PubChem BioAssay (NCI).
Compounds without any hit were thinned out: in the full panel of roughly 83,000, 20% have a hit.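 48-hour exposure, single concentration, 96-well plates; percent growth endpoint where 0 means no net growth. Active: below 10.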 Active and inactive are the calls of the source.

Experiments:
Assay in all cases: NCI-60 one-dose screen, 48 h (100 = growth as untreated, 0 = no growth, -100 = all killed)
Conditions in all cases: 10 µM unless noted
[1] = tested on: NCI-H23 lung
[2] = tested on: NCI-H226 lung
[3] = tested on: NCI-H322M lung
[4] = tested on: HOP-62 NSCLC
[5] = tested on: NCI-H460 lung
[6] = tested on: HOP-92 NSCLC
[7] = tested on: NCI-H522 lung
[8] = tested on: A549/ATCC NSCLC
[9] = tested on: 786-0 renal
[10] = tested on: COLO 205 colon
[11] = tested on: DU-145 prostate
[12] = tested on: K-562 leukemia
[13] = tested on: MALME-3M melanoma
[14] = tested on: MDA-MB-231 breast
[15] = tested on: RXF 393 renal
[16] = tested on: SF-268 CNS
[17] = tested on: SF-295 CNS
[18] = tested on: SF-539 CNS
[19] = tested on: UACC-257 melanoma
[20] = tested on: M14 melanoma

Measured: growth

CNC(=O)c1ccccc1Sc1ccc2c(/C=C/c3ccccn3)n[nH]c2c1
inactive: [1] 47.5% | [2] 20.9% | [3] 34.9% | [4] 24.3% | [5] 20.2% | [7] 24.2% | [8] 28.6% | [9] 44% | [11] 47.5% | [13] 37.2% | [14] 39.7% | [16] 41.9% | [17] 40% | [19] 31.5% | [20] 16.9%
active: [6] 9.47% | [10] 3.49% | [12] 6.57% | [15] 2.21% | [18] 3.31%

CC1=NOCC(=O)N1
inactive: [1] 106% | [2] 102% | [3] 111% | [4] 105% | [5] 107% | [6] 96% | [7] 92.8% | [8] 89.7% | [9] 101% | [10] 108% | [11] 111% | [12] 92.1% | [13] 117% | [14] 102% | [15] 103% | [16] 107% | [17] 87.7% | [18] 99.3% | [19] 101% | [20] 103%

N#Cc1nc(-c2ccc(Cl)cc2)cc(-c2ccc(Nc3nc(N4CCCCC4)nc(N4CCCCC4)n3)cc2)c1N
inactive: [1] 92.1% | [2] 71.2% | [3] 109% | [4] 94.8% | [5] 104% | [6] 101% | [7] 96.9% | [8] 106% | [9] 103% | [10] 113% | [11] 105% | [12] 105% | [13] 107% | [14] 114% | [15] 115% | [16] 101% | [17] 101% | [18] 103% | [19] 105% | [20] 104%

CCSc1ccc([C@@H]2[C@@H](O)C(=O)N2c2cc(OC)c(OC)c(OC)c2)cc1
inactive: [1] 34% | [2] 50.7% | [3] 39.4% | [4] 22.6% | [6] 101% | [8] 20.8% | [9] 14% | [11] 12.5% | [13] 71% | [14] 23.6% | [15] 35.9% | [16] 31.4% | [17] 18.1% | [19] 66.5% | [20] 10.4%
active: [5] 5.97% | [7] 6.56% | [10] -48.8% | [12] 7.65% | [18] 1.7%

COc1cc(C2CC(c3ccc(Cl)cc3)=NN2C=O)ccc1OS(=O)(=O)c1ccc(C)cc1 (stereo not given)
inactive: [1] 83.5% | [2] 84.5% | [3] 97% | [4] 96.6% | [5] 91% | [6] 85.1% | [7] 82.7% | [8] 78.8% | [9] 88.4% | [10] 100% | [11] 105% | [12] 82.1% | [13] 93.8% | [14] 92.5% | [15] 97.2% | [16] 100% | [17] 87.4% | [18] 89.6% | [19] 85.3% | [20] 84%

COc1ccc(/C=C(/C(=O)N2CCN(c3ccccc3)CC2)c2cc(OC)c(OC)c(OC)c2)cc1O
active: [5] 5.38% | [7] -9.76% | [11] 4.21% | [12] 6.23% | [17] 7.72% | [18] -10.8% | [20] 3.13%
inactive: [1] 31.5% | [2] 28.9% | [3] 42% | [4] 20.6% | [6] 94% | [8] 17.4% | [9] 25.5% | [10] 35.7% | [13] 60% | [14] 19.5% | [15] 20.4% | [16] 36.9% | [19] 58.1%

Cc1ccc(NC(=O)c2[nH]c(SCCN(C)C)nc2-c2ccc(F)cc2)cc1C#Cc1cnc2cccnn12
active: [4] -8.9% | [5] -69.4% | [7] 1.49% | [8] 5.21% | [9] -67.1% | [11] -19% | [12] -37.3% | [13] -9.58% | [14] -7.2% | [15] -61.6% | [16] -23.4% | [18] -84.4% | [20] -75.1%
inactive: [1] 66.7% | [2] 55.9% | [3] 48.1% | [6] 80.4% | [10] 81.1% | [17] 93.1% | [19] 12.7%

CCN(CC)CCCC(C)Nc1cnc(C(=O)Nc2cccc3ccc(OC)nc23)cn1 (stereo not given)
inactive: [1] 96.1% | [2] 61.4% | [3] 75.5% | [4] 94.2% | [6] 49.5% | [8] 81.2% | [9] 73.4% | [10] 71.4% | [11] 78.8% | [14] 71.8% | [15] 46% | [16] 63% | [17] 101%
active: [5] 1.05% | [7] 5.07% | [12] -57.1% | [13] -69.8% | [18] 0.457% | [19] -39% | [20] -75.6%
